From PubChem BioAssay (Tox21) come the findings set out here.

Each structure is given as a SMILES string. Results filed as inconclusive are left out. The source made the active and inactive calls. Unless noted, calls come from the whole dose curve.

A short description of test [1]: Nuclear factor erythroid 2-related factor 2/antioxidant responsive element (Nrf2/ARE) small molecule agonists: qHTS cell viability counter screen in human keratinocytes (AID 1919968; active = well fitted cell-killing curve with a large enough effect in the repeat runs; note: nearly all actives have a fitted effect of over 55% in size). The essentials: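 HaCaT ARE reporter line, 1,500 cells/well; 5 h settle, 37 C/5% CO2; cpd in DMSO pinned; 23 h exposure; CellTiter-Fluor, 1 h; fluorescence.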
(Quantitative high-throughput screening tests each substance at several concentrations.)

Test [2] in a line: Nuclear factor erythroid 2-related factor 2/antioxidant responsive element (Nrf2/ARE) small molecule agonists: luciferase reporter gene qHTS assay in human keratinocytes (AID 1919969). Note: nearly all actives have a fitted effect of over 35% in size. Note: potency is the fitted concentration of half-maximal effect.
Test [3] deals with Gonadotropin-releasing hormone receptor (Homo sapiens) (UniProt P30968). Briefly: Human gonadotropin-releasing hormone receptor (GnRHR) small molecule agonists, calcium flux assay in GnRHR-HEK293 cells (AID 1920063). Note: nearly all actives have a fitted effect of over 35% in size. Note: potency is the fitted concentration of half-maximal effect. The essentials:
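GnRHR-HEK293, 1500 cells/well, 18 h 37 C/5% CO2; Ca dye 1 h 37 C; cpd pinned (DMSO), agonist mode; kinetic FL 480/540, 3 min, 1 s reads; 15 conc, n=3.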
For orientation: Calcium assays in cells follow changes in intracellular calcium, usually with a dye or a luminescent sensor.

Test [4] is described as follows: G protein-coupled receptor (GPCR) small molecule agonists, calcium flux assay: HEK293 wild type cell line counter screen (AID 1920065). The essentials: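 Kinetic fluorescence at Ex/Em 480/540, recorded every second over 3 min, served as the read-out after compound addition. Each compound was tested at 15 concentrations in triplicate on cells pre-loaded with calcium dye for 1 h.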

Test [5] is described as follows: p53 small molecule agonists, cell-based qHTS assay with human liver microsomes (AID 1963577).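 Note: p53 response element beta-lactamase reporter cells with liver microsomes plus NADPH.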 The essentials:
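Reporter activation was measured by LiveBLAzer fluorescence intensity in p53RE-bla cells, which had been exposed to compounds for 16 h at 37 C alongside 0.5 mg/mL human liver microsomes and 0.5 mg/mL NADPH (final concentrations).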

A short description of test [6]: p53 small molecule agonists, cell-based qHTS assay with rat liver microsomes (AID 1963578). The essentials: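 Compound in DMSO added to p53RE-bla cells 5 h post-plating; rat microsomes/NADPH 0.5 mg/mL final; 16 h, 37 C; LiveBLAzer 2 h RT.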
A short description of test [7]: p53 small molecule agonists, cell-based qHTS assay with human liver microsomes: qHTS cell viability counter screen (AID 1963579). Note: nearly all actives have a fitted effect of over 45% in size. The essentials: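 HLM-supplemented (0.5 mg/mL final) and NADPH-supplemented (0.5 mg/mL final) p53RE-bla cultures, 4,000 cells per well, were dosed with compounds in DMSO for 16 h at 37 C; luminescent ATP detection (CellTiter-Glo, 30 min, room temperature) quantified surviving cells.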

Test [8] can be described thus: p53 small molecule agonists, cell-based qHTS assay with rat liver microsomes: qHTS cell viability counter screen (AID 1963580). Note: nearly all actives have a fitted effect of over 45% in size. The essentials:
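Intracellular ATP, by CellTiter-Glo luminescence, defines viability. HCT-116 p53RE-bla cells, 4,000 per well, were compound-treated in the presence of rat liver microsomes and NADPH for 16 h at 37 C.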

The nature of test [9]: p53 small molecule agonists, cell-based qHTS assay: qHTS cell viability counter screen (AID 1963581). Note: nearly all actives have a fitted effect of over 45% in size. The essentials:
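HCT-116 p53RE-bla cells, 4,000/well, plated 5 h before compound pin transfer; 16 h at 37 C; bla substrate 2 h RT; then CellTiter-Glo, 30 min RT, luminescence.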

Test [10] deals with 5-hydroxytryptamine receptor 2A (Homo sapiens) (UniProt P28223). As to the kind of experiment: 5-hydroxytryptamine receptor 2A (HTR2A) small molecule antagonists, cell-based qHTS assay (AID 1963586). Note: nearly all actives have a fitted effect of over 45% in size. The essentials: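 Antagonist-mode intracellular calcium assay: DOI (4 nM) added after 5 min compound pre-incubation at room temperature to dye-loaded HTR2A-CHO cells. Fluorescence followed for 3 min, sampled every second.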
5-hydroxytryptamine receptor 2A (Homo sapiens), sequence (P28223 whole entry, looked up): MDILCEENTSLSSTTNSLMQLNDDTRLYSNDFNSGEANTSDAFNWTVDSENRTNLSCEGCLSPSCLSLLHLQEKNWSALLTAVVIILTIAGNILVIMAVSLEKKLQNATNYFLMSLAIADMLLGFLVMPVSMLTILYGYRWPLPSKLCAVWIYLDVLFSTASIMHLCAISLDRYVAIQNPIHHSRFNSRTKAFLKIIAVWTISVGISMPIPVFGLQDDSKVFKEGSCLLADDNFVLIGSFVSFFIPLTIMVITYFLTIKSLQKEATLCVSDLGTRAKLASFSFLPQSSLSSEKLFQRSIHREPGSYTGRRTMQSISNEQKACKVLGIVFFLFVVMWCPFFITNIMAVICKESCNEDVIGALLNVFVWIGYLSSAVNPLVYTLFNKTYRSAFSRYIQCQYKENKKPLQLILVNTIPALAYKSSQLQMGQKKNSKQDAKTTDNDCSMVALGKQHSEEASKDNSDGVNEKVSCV

The target is the same in test [11]. Briefly: 5-hydroxytryptamine receptor 2A (HTR2A) small molecule agonists, cell-based qHTS assay (AID 1963587). Note: nearly all actives have a fitted effect of over 30% in size. The essentials: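 Kinetic calcium-flux fluorescence (2 min, 1 sec intervals) after compound addition in agonist mode. HTR2A-CHO cells were cultured 18 h, then dye-loaded 1 h at 37 C.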
Test [12] has as its target Muscarinic acetylcholine receptor M1 (Homo sapiens) (UniProt P11229). Briefly: Cholinergic receptor muscarinic 1 (CHRM1) small molecule agonists, cell-based qHTS assay (AID 1963589). Note: nearly all actives have a fitted effect of over 35% in size. Note: potency is the fitted concentration of half-maximal effect. The essentials:
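Human M1 in stable CHO line; 18 h plating, 1 h dye load 37 C; cpd added (agonist mode); Ca2+ fluorescence kinetic read, 1 s intervals; 15 conc, 3 runs.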

The nature of test [13]: cAMP Responsive Elements (CRE) small molecule agonists, cell-based qHTS assay (AID 1963590). The essentials: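 HEK 293T CRE-bla, 2,000 cells/well, 18 h preincubation 37 C/5% CO2; cpds (DMSO) pinned, 3 h; LiveBLAzer B/G FRET substrate, 2 h RT.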
Test [14] in a line: cAMP Responsive Elements (CRE) small molecule antagonists, cell-based qHTS assay (AID 1963591; active = well fitted inhibition curve with a large enough effect in the signal ratio in the repeat runs, not every such curve was filed as active; the % refers to the signal ratio). The essentials: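 Beta-lactamase reporter read by FRET substrate (LiveBLAzer B/G) after 2 h at room temperature. CRE-bla HEK293T cells had received compound plus 0.25 uM (final) NKH477 for 3 h at 37 °C.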
Test [15] concerns the target Beta-2 adrenergic receptor (Homo sapiens) (UniProt P07550). Briefly: Adrenergic beta2 receptor (ADRB2) small molecule antagonists, cell-based qHTS assay (AID 1963592). Note: series mostly up to about 92 µM; nearly all actives have a fitted effect of over 50% in size. The essentials: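 Cells (CHO, stable ADRB2 overexpression) incubated 18-20hr at 37C; compounds added from DMSO; agonist mix (1nM isoproterenol, 100uM IBMX, 25uM Ro-20-1724) added; 0.5hr RT; d2-cAMP and anti-cAMP-cryptate added; 1hr RT; 665/615 nm read.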

Test [16] deals with D(2) dopamine receptor (Homo sapiens) (UniProt P14416). Briefly: Dopamine D2 receptor (DRD2) small molecule agonists, cell-based qHTS assay (AID 1963594). Note: nearly all actives have a fitted effect of over 35% in size. The essentials: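 cAMP accumulation in DRD2-HEK293 cells measured by HTRF after 1 h detection; compounds added 10 min before NKH477 (200nM […]) forskolin-analogue stimulation, 30 min at room temperature, with Ro20-1724 present at 0.1 mM final.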
D(2) dopamine receptor (Homo sapiens), sequence (P14416 whole entry, looked up): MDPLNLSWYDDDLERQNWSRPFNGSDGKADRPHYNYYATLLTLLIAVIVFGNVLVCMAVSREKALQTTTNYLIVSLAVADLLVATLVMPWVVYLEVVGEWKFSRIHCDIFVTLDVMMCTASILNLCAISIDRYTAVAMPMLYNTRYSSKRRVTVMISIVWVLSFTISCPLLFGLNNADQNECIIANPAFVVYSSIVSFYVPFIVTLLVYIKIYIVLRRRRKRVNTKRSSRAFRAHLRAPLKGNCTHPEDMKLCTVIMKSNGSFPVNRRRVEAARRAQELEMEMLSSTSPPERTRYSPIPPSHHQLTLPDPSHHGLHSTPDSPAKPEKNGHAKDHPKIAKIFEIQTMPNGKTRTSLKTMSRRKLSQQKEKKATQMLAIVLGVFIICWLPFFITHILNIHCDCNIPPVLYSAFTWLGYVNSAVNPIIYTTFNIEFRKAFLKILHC

Test [17] has the same target. As to the kind of experiment: Dopamine D2 receptor (DRD2) small molecule antagonists, cell-based qHTS assay (AID 1963595; active = well fitted inhibition curve with a large enough effect in the signal ratio in the repeat runs, with a control signal flat; the % refers to the signal ratio). The essentials: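 DRD2-HEK293; 0.1 mM Ro20-1724; cpd 10 min RT; NKH477 200 nM + quinpirole 12 nM, 30 min RT; HTRF cAMP (cAMP-d2/anti-cAMP cryptate), 665/620 nm ratio after 1 h.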
Test [18] has as its target Muscarinic acetylcholine receptor M1 (Homo sapiens) (UniProt P11229). As to the kind of experiment: Cholinergic receptor muscarinic 1 (CHRM1) small molecule antagonists, cell-based qHTS assay (AID 1963588). Note: nearly all actives have a fitted effect of over 40% in size. The essentials:
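CHRM1-CHO calcium-flux assay, antagonist mode. Cells were seeded 18 h, dye-loaded 1 h at 37 C and given compound for 5 min at RT, then acetylcholine was added at 50nM. FDSS fluorescence was read 3 min; 15 concentrations, three runs.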

Test [19] has as its target Beta-2 adrenergic receptor (Homo sapiens) (UniProt P07550). Briefly: Adrenergic beta2 receptor (ADRB2) small molecule agonists, cell-based qHTS assay (AID 1963593).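 Note: CHO cells stably overexpressing human ADRB2.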 The essentials:
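CHO cells stably over-expressing ADRB2 were plated overnight at 37C, then dosed with compounds plus a stimulation mix containing 100uM IBMX and 25uM Ro-20-1724 for 0.5hr at room temperature. cAMP was measured by HTRF competition, 1hr.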

Test [20] is described as follows: p53 small molecule agonists, cell-based qHTS assay (AID 1963582; active = well fitted activation curve with a large enough effect in the signal ratio in the repeat runs, not every such curve was filed as active; the % refers to the signal ratio). The essentials: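 Reporter line: p53RE-bla. Pre-incubation 5 h, 37 C, 5% CO2; compound (DMSO, pin tool) 16 h, 37 C; B/G FRET substrate 2 h RT; fluorescence intensity read.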

Muscarinic acetylcholine receptor M1 (Homo sapiens), sequence (P11229 whole entry, looked up): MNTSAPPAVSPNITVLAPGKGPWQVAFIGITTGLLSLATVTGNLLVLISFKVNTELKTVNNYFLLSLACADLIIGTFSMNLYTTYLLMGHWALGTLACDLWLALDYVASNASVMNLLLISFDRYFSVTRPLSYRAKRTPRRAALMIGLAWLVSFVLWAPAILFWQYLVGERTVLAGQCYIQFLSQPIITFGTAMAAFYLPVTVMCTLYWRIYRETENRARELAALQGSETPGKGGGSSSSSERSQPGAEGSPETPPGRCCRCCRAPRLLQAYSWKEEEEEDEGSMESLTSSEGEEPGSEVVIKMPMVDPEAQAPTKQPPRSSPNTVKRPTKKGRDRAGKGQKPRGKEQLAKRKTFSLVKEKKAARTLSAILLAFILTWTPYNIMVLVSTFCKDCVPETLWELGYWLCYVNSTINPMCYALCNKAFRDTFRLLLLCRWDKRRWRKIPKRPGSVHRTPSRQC
Beta-2 adrenergic receptor (Homo sapiens), sequence (P07550 whole entry, looked up): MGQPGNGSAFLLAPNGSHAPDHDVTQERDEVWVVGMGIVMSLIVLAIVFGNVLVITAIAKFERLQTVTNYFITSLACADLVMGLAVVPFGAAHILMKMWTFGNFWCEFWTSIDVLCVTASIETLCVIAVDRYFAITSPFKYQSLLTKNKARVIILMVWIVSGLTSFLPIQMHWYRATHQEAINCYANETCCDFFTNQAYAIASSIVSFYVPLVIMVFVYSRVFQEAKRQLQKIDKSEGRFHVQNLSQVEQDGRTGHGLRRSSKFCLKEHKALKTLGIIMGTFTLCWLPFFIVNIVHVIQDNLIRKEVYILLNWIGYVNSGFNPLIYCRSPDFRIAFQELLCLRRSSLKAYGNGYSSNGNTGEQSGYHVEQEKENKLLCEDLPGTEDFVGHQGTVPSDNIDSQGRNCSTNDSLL
Gonadotropin-releasing hormone receptor (Homo sapiens), sequence (P30968 whole entry, looked up): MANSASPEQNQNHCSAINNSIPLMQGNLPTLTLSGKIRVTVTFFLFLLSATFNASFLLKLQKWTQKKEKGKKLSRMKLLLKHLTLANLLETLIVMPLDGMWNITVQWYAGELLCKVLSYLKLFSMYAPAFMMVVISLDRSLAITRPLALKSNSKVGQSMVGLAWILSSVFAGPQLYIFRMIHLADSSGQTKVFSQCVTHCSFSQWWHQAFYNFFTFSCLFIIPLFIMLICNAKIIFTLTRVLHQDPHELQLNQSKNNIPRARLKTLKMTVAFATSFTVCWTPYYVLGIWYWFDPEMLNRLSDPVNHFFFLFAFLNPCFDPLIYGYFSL

As for `C=C(C)CCCC(C)CCO` (centres undefined), the Potency entry in test [1], in test [2], in test [3], in test [5], in test [6] and in [7] was “inactive” each time. Moreover, the Potency entry in [8], in [9], in test [10], in test [11], in test [12] and in [13] was “inactive” each time. Moreover, the Potency entry in [14], in test [15], in [16] and in test [17] was “inactive” each time. Besides, the outcome in test [4] was inactive.

Turning to `CCCCCCCCCCCCCOP(=O)(O)O`, the Potency entry in test [1], in [2], in test [3], in test [5], in [6] and in [7] was “inactive” in each case. Besides, the Potency entry in [10], in test [18], in test [12], in test [13], in [14] and in test [15] was “inactive” in each case. For the same molecule, the Potency result in [19], in [16] and in test [17] was “inactive” throughout. The result in test [4] was inactive.

In the case of `N#C[C@@H]1CC(F)(F)CN1C(=O)CNC1CC2CCC(C1)N2c1ncccn1` (some centres undefined), the Potency entry in [1], in test [2], in test [3], in [5], in test [6] and in test [8] was “inactive” throughout. The Potency entry in [9], in test [10], in test [12], in [15], in test [19] and in [16] was “inactive” throughout. In addition, the Potency result in test [17] is “inactive”. Moreover, the outcome in test [4] was inactive.

In the case of `CCc1cccc(C)c1`, the Potency entry in test [1], in [2], in test [3], in [5], in test [6] and in test [8] was “inactive” throughout. The Potency result in test [9], in test [20], in test [10], in [11], in [18] and in test [12] was “inactive” in each case. The Potency entry in test [13], in test [14], in test [15], in test [16] and in test [17] was “inactive” in each case. The result in test [4] was inactive.

Turning to `Cn1c(=O)[nH]c2ncn(C)c2c1=O`, the Potency result in test [1], in [2], in test [3], in test [5], in test [6] and in test [7] was “inactive” in each case. Besides, the Potency result in [8], in test [9], in test [10], in test [18], in [12] and in [13] was “inactive” throughout. Further, the Potency result in test [16] and in [17] was “inactive” each time. In addition, the result in [4] was inactive.

With `C[N+]1(CC2COC(c3ccccc3)(C3CCCCC3)O2)CCCCC1` (centres undefined), the Potency result in [1], in test [2], in [3], in [5], in test [6] and in [8] was “inactive” in each case. Further, the Potency entry in [10], in test [11], in test [18], in test [12], in test [15] and in test [19] was “inactive” in each case. Besides, the Potency entry in [16] and in test [17] was “inactive” throughout. The result in test [4] was inactive.

For the molecule `Cc1c(N)cccc1[N+](=O)[O-]`, the Potency result in [1], in test [3], in test [5], in test [6], in test [7] and in [8] was “inactive” throughout. In addition, the Potency entry in test [9], in test [11], in test [18], in [12], in test [13] and in [14] was “inactive” throughout. Moreover, the Potency entry in test [15], in test [16] and in test [17] was “inactive” in each case. In addition, in test [2], the Potency was 27.8 µM (active). Further, the result in test [4] was inactive.

For the molecule `C=CC(=O)OCC[N+](C)(C)C`, the Potency result in test [1], in [2], in [5], in test [7], in [8] and in test [9] was “inactive” in each case. The Potency entry in [20], in test [10], in test [11], in test [13], in test [15] and in test [19] was “inactive” throughout. Besides, the Potency result in [16] and in test [17] was “inactive” each time. Further, the Potency in test [3] is 0.438 µM (active); in test [12], 0.0438 µM (active). The outcome in test [4] was inactive.
